Only some compounds are listed: those with a hit (about 10% of all), similar ones and a draw of the others.
ROMK mod: modulates human ROMK potassium channel activity. AID 1918. Tet-inducible ROMK, thallium flux fluorescence; actives lie on both sides. P48048. B-score at 10 µM. actives 2% (n = 130,000);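 active = signal ratio slope over the read window, or its plate-corrected B-score, at least 3 SD from the plate mean, either direction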;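 also: B-score of the F/F0 ratio slope over 7 to 12 s after thallium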
Lmaj promast: Leishmania major promastigote growth inhibition; Leishmania major promastigotes, resazurin fluorescence viability; inhibition, % at 10 µM; AID 1063; actives 9% (n = 200,000); in the data active = inhibition above about 50%;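 also: promastigotes grown with compound for 44 hours at 28 °C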
HCT116 bCat-KO: beta-catenin-lacking colon tumor cell growth suppression. actives 1.5% (n = 140,000). HCT116 beta-catenin knockout viability, CellTiter-Glo, 60 h; active compounds read low. viability, % at 10 µM;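 active = viability at or under a set limit, the compound median less 4 SD, cut at about 6% in these data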
Insulin prom inh: TRM-6 insulin promoter activity inhibition. TRM-6 cells (human fetal islet line), insulin promoter-eGFP reporter, imaging; reporter expression induced with tamoxifen. inhibition, % at 2 µM. actives 0.9% (n = 130,000);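 active = inhibition above the mean plus 3 SD, with well images judged a real hit on visual review, cut at about 60% in these data, passing the limit was not always enough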
PTEN del growth: growth suppressors of cells with PTEN tumor suppressor deletion | HCT116 PTEN-null viability, CellTiter-Glo, 60 h; active compounds read low | actives 1.2% (n = 140,000) | AID 827 | viability, % at 10 µM;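 active = viability at or below a set limit, 4 SD under the median of all tested compounds, cut at about 3.7% in these data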;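 also: PTEN knockout HCT116 line with beta catenin targeted HCT116 as companion control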
p97 ATPase inh: human p97 ATPase inhibition. P55072. recombinant p97 ATPase, Kinase-Glo ATP luminescence, 3 h. inhibition, % at 8 µM. actives 0.42% (n = 220,000). AID 1481; in the data active = inhibition above about 15%
Target sequence (P55072 whole entry, looked up): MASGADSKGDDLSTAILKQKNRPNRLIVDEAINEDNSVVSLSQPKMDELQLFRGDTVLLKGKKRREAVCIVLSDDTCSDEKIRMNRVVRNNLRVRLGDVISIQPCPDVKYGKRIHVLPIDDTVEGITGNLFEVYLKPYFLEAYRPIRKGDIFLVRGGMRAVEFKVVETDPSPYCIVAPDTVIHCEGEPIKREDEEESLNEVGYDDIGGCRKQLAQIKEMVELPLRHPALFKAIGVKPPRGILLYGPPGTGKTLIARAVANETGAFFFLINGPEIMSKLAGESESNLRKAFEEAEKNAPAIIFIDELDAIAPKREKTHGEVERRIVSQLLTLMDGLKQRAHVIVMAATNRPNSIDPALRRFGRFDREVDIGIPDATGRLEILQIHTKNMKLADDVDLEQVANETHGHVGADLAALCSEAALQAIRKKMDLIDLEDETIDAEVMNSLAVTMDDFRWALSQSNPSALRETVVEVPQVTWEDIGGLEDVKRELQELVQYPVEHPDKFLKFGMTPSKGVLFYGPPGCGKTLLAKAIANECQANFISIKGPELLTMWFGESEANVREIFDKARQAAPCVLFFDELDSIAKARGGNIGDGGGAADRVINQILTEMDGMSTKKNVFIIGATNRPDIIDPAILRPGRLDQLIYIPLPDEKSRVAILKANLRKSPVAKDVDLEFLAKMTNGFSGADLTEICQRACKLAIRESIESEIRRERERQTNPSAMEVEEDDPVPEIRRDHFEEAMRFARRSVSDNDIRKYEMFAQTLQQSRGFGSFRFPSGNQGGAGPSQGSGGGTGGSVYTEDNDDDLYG
Each line names hits and unclear results; the compound was inactive in the other large screens; ! = a repeat was not active.

Cc1cc(N/N=C/c2c(O)ccc3ccccc23)nc(-c2ccccc2O)n1	Lmaj promast 97, HCT116 bCat-KO 2.9
C=CCc1ccccc1OCCNCc1ccccc1	Lmaj promast 71 (no result: HCT116 bCat-KO, Insulin prom inh, PTEN del growth)
COc1ccc(-c2cn(-c3ccccc3)c3[n+]2CCS3)cc1	Lmaj promast 85!
O=c1[nH]c(N/N=C\c2ccc(F)cc2)nc2ccccc12	Lmaj promast 64.6 (no result: HCT116 bCat-KO, Insulin prom inh, PTEN del growth)
COC(=O)COc1cc(OCC(=O)OC)c2c(C)c(Cl)c(=O)oc2c1	Lmaj promast 51
O=Nc1c(O)[nH]c2ccc(Cl)cc12	none (no result: HCT116 bCat-KO, PTEN del growth)
CC1CCCC(C)N1C(=O)CN1C(=O)C(C)(C)Oc2ccc(C(=O)NC3CCCC3)cc21 (centres undefined)	none
Cc1noc(C)c1CSc1nc2ccccc2nc1NS(=O)(=O)c1ccc(Cl)cc1	ROMK mod -3.1 (no result: Insulin prom inh)
Cc1cc(C)c2nc3nc(C)c(C)cc3c(N)c2c1	Lmaj promast 100.3 (no result: HCT116 bCat-KO, Insulin prom inh, PTEN del growth)
N#C/C(=C\Nc1ccc(Cl)cc1)S(=O)(=O)c1ccccn1	none (no result: ROMK mod, Lmaj promast, HCT116 bCat-KO, Insulin prom inh, PTEN del growth)
CCOC(=O)COc1ccccc1/C=N/O	none
O=C(O)c1ccc(NC2=C(Cl)C(=O)c3ccccc3C2=O)cc1	none (no result: Lmaj promast, HCT116 bCat-KO, Insulin prom inh, PTEN del growth)
Cc1sc(-n2c(C)cc(/C=N/n3cnnc3)c2C)c(C#N)c1C	Lmaj promast 77 (no result: ROMK mod)
CCSc1nnc(-c2ccccc2NC(C)=O)c(=O)[nH]1	Insulin prom inh 71
Cc1ccc(C(=O)NC2CC3CCC(C2)N3Cc2ccco2)cc1 (centres undefined)	Lmaj promast 57 (no result: ROMK mod)
O=C1O/C(=C/c2ccccc2)c2ccccc21	none (no result: Insulin prom inh)
Cc1ccc(Nc2nc(COC(=O)COc3ccc(C=O)cc3)cs2)cc1	none (no result: ROMK mod)
N#Cc1ccc(Oc2nc(C(N)=O)cc(-c3ccccc3)n2)cc1	none (no result: ROMK mod)
COc1ccc(CCN(C)Cc2nc(Cc3ccc(OC)c(OC)c3)no2)cc1OC	none (no result: HCT116 bCat-KO, Insulin prom inh, PTEN del growth)
COc1ccc(NC(=O)Cn2c(=O)n(-c3ccc(CC(=O)NCc4ccco4)cc3)c(=O)c3ccccc32)cc1	none (no result: HCT116 bCat-KO, Insulin prom inh, PTEN del growth)
COc1ccc(NC(=O)C(=O)NNC(=O)C(C)Oc2ccc(Cl)cc2Cl)cc1 (centres undefined)	ROMK mod 4.8 (no result: HCT116 bCat-KO, PTEN del growth)
Nc1c(-c2cccc([N+](=O)[O-])c2)nc2ccccn12	Insulin prom inh 69
O=P(Cc1ccccn1)(c1ccccc1)c1ccccc1	none (no result: ROMK mod)
COc1ccccc1C1CC(c2ccc(NS(C)(=O)=O)cc2)=NN1C(=O)c1ccccc1 (centres undefined)	Lmaj promast 77 (no result: ROMK mod, HCT116 bCat-KO, PTEN del growth)
Cc1sc2ncnc(SCC(=O)c3ccc4c(c3)OCCO4)c2c1-c1ccccc1	none (no result: ROMK mod, Insulin prom inh)
CCN1CCCn2c1nc1c2c(=O)n(C)c(=O)n1C	Lmaj promast 59
O=C(Nc1nc(-c2ccccc2)c(C(=O)c2ccccc2)s1)c1ccc(S(=O)(=O)N2CCCCC2)cc1	none
O=S(=O)(NCC(c1cccnc1)N1CCN(Cc2ccccc2)CC1)c1ccccc1 (centres undefined)	Lmaj promast 83 (no result: ROMK mod, Insulin prom inh)
O=C(Nc1ccccc1-c1nnn(CC(=O)N2CCOCC2)n1)c1ccc(F)cc1	none (no result: HCT116 bCat-KO, Insulin prom inh, PTEN del growth)
CCOC(=O)CSc1nnc(CNC(=O)c2ccc(S(=O)(=O)N3CCCC3)cc2)n1C	Insulin prom inh 90.0 (no result: ROMK mod)
Cc1ccc(S(=O)(=O)N2CCN(C3CC(=O)N(CCc4ccccc4)C3=O)CC2)cc1C (centres undefined)	none (no result: ROMK mod, PTEN del growth)
CC1=C(C(=O)Nc2ccccc2)C(c2ccncc2)C(C#N)=C(SCC(=O)NC2CC2)N1 (centres undefined)	Lmaj promast 73 (no result: Insulin prom inh)
CCN1CCCC1CNC(=O)CSc1cc(=O)n(C)c2cc(Cl)ccc12 (centres undefined)	none (no result: ROMK mod, Insulin prom inh)
C=CCn1c(=N)n(CC(=O)c2cccc([N+](=O)[O-])c2)c2ccccc21	none (no result: HCT116 bCat-KO, Insulin prom inh, PTEN del growth)
CCOC(=O)c1c(CN2CCN(C)CC2)n(C)c2cc(Br)c(OC)cc12	Lmaj promast 100.3
COCCN(C(=S)Nc1ccc(C(C)C)cc1)C(C)c1cccs1 (centres undefined)	none (no result: HCT116 bCat-KO, PTEN del growth)
COc1cc(/C=C\C(=O)OCn2nnc3ccccc3c2=O)cc(OC)c1OC	none (no result: HCT116 bCat-KO, PTEN del growth)
CCOc1ccc(NC(=S)NC2CC3CCC(C2)N3Cc2ccco2)cc1 (centres undefined)	Lmaj promast 68 (no result: HCT116 bCat-KO, Insulin prom inh, PTEN del growth)
O=C(NCCN1CCOCC1)c1ccc2c(c1)N(Cc1cccc(F)c1)C(=O)c1ccccc1S2	Lmaj promast 100 (no result: HCT116 bCat-KO, PTEN del growth)
Nc1nc(N)nc(COc2ccccc2)n1	none (no result: HCT116 bCat-KO, PTEN del growth)
CCC(c1nc2ccccc2c(=O)n1CCCn1ccnc1)N1C(=O)c2ccccc2C1=O (centres undefined)	none (no result: ROMK mod)
Cc1cccc(NC(=S)NC2CC3CCCC(C2)N3Cc2cccs2)c1 (centres undefined)	Lmaj promast 89 (no result: ROMK mod, Insulin prom inh)
CSc1ncccc1C(=O)Nc1nc2c(C)cccc2s1	Lmaj promast 69
CCOC(=O)N1CCN(CCC(=O)c2ccc(OC)cc2)CC1	Lmaj promast 81.8 (no result: HCT116 bCat-KO, PTEN del growth)
COc1ccc(C(=O)c2ccc(Cl)c([N+](=O)[O-])c2)cc1	Lmaj promast 80
COc1ccc(NC(=S)N2CCCN(Cc3cc(C)ccc3C)C2)cc1	Lmaj promast 55 (no result: HCT116 bCat-KO, PTEN del growth)
CC(Oc1ccc(Cl)cc1Cl)C(=O)NCCCN1CCOCC1 (centres undefined)	Lmaj promast 90 (no result: ROMK mod, Insulin prom inh)
CCCCn1c(=O)c(CCC(=O)OCC(=O)NCc2ccc(OC)c(OC)c2)nc2ccccc21	Insulin prom inh inconclusive (no result: HCT116 bCat-KO, PTEN del growth)
Cc1cccc(C)c1NC(=S)N1CCCN(Cc2ccc(F)cc2)C1	Lmaj promast 73 (no result: ROMK mod, HCT116 bCat-KO, PTEN del growth)
Oc1ccc(N2CCN(C(=S)NCCc3ccccc3)CC2)cc1	Lmaj promast 98.4 (no result: ROMK mod)
COc1ccccc1/C=N/Nc1cc(N(C)C)nc(N(C)C)n1	Lmaj promast 84 (no result: HCT116 bCat-KO, Insulin prom inh, PTEN del growth)
COc1cccc(OCCCCN2CCCCC2)c1	Lmaj promast 97.4, Insulin prom inh inconclusive (no result: ROMK mod)
Cn1c(=O)c2c(nc(SCCN3CCOCC3)n2Cc2ccc(F)cc2)n(C)c1=O	none (no result: ROMK mod)
CCOC(=O)N1CCN(C(=O)C2CCN(Cc3cccc(OCc4ccccc4)c3)CC2)CC1	none
Cc1noc(C)c1S(=O)(=O)N1CCC(C(=O)Nc2ccc(OC(F)(F)F)cc2)CC1	Lmaj promast 100
O=C(COc1ccccc1)Nc1cccc(-c2nc3cc4ccccc4cc3[nH]2)c1	HCT116 bCat-KO 1.7, PTEN del growth 1.1 (no result: ROMK mod)
COc1ccc(NC(=O)Nc2ccc3oc(C)nc3c2)cc1	none (no result: HCT116 bCat-KO, PTEN del growth)
CO/N=C\CC(=O)Nc1ccc(Cl)cc1Cl	none (no result: HCT116 bCat-KO, PTEN del growth)
CCc1cccc(CC)c1NC(=S)NCc1nc2ccccc2[nH]1	none (no result: HCT116 bCat-KO, PTEN del growth)
CC(C)(C)NC(=O)N1CCCC(C(=O)c2cccc(Cl)c2)C1 (centres undefined)	none (no result: ROMK mod, HCT116 bCat-KO, Insulin prom inh, PTEN del growth)
CSc1ccc(/C=C(/Sc2nnc(-c3ccccc3)o2)C(=O)O)cc1	Insulin prom inh 80 (no result: HCT116 bCat-KO, PTEN del growth)
CC(NCC(O)COc1ccc(S(=O)(=O)N2CCOCC2)cc1)c1ccccc1 (centres undefined)	none (no result: HCT116 bCat-KO, Insulin prom inh, PTEN del growth)
CCN1/C(=C/c2cc[n+](CCCS(=O)(=O)[O-])c3ccccc23)Sc2ccccc21	Lmaj promast 99.8 (no result: HCT116 bCat-KO, Insulin prom inh, PTEN del growth)
COc1cc(OC)c(NC(=O)/C=C/C(=O)O)cc1Cl	none (no result: ROMK mod, Lmaj promast, HCT116 bCat-KO, Insulin prom inh, PTEN del growth)
NC(=O)COC(=O)CN1C(=O)C2CCCCC2C1=O (centres undefined)	none (no result: ROMK mod, Insulin prom inh)
CCOc1ncccc1C(=O)OCC(=O)N(CC(C)C)C1CCS(=O)(=O)C1 (centres undefined)	none (no result: HCT116 bCat-KO, PTEN del growth)
O=C(c1ccc(F)cc1)C1CCN(C(=S)NCC2CCCO2)CC1 (centres undefined)	none (no result: HCT116 bCat-KO, PTEN del growth)
COc1cc([N+](=O)[O-])ccc1NC(=O)CCN1C(=O)C2C3CCC(C3)C2C1=O (centres undefined)	Lmaj promast 56 (no result: ROMK mod)
CN(C)c1nc(N(C)C)n(Cc2c(Cl)cccc2Cl)n1	none (no result: ROMK mod, HCT116 bCat-KO, PTEN del growth)
CCOC(=O)CSc1nc(C)cc(C)c1C(N)=O	none (no result: HCT116 bCat-KO, Insulin prom inh, PTEN del growth)
